# Screens: PubChem, National Center for Advancing Translational Sciences (NCATS)
# The list is not random: actives were taken first. Their share in the collection is about 3.3%.
# PI5P4Ka inh: blocks human PI5P4K alpha kinase activity. P48426. PI5P4Kalpha enzyme, ADP-Glo luminescence, 60 min; hits give low values. max response, %. actives 1.2% (n = 330,000). AID 652105; active means max response of -50% or lower; inconclusive means between -30% and -50%; inactive means -30% or higher; further: value at the top dose of about 77 µM; on the % scale 0 is the no-effect control and ±100 the full control effect
#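 Quantitative HTS of the MLSMR library against PI5P4Kalpha with substrate. ATP added last at 5 microM final; room temperature, 60 minutes. Remaining ATP depleted, ADP converted and read as luminescence.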
# PI4K2A block: blocks human PI4K2A kinase activity. Q9BTU6. purified PI4K2A, ADP-Glo luminescence, 1 h; hits give low values. activity change, negative = inhibition, % at 76.9 µM. actives 0.13% (n = 420,000). AID 1346378; in the data active means activity change below about -50%; inconclusive means mostly about -30% to -49%;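 further: -100% = wells without enzyme as full effect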
# Target sequence (Q9BTU6 whole entry, looked up): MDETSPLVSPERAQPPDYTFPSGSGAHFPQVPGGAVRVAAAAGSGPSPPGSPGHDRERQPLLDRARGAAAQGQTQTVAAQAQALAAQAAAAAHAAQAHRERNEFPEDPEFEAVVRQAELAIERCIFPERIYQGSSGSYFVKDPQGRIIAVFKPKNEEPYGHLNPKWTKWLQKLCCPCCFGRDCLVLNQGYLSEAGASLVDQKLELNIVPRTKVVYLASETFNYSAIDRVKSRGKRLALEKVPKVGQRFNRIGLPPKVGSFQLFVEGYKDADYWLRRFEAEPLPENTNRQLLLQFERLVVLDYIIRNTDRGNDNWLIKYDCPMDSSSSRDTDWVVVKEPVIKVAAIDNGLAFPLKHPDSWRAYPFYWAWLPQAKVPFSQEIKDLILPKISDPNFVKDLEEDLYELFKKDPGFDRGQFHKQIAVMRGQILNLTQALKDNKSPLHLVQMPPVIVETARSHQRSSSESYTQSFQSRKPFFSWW
#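 ADP-Glo luminescence measured ADP generated by PI4K2A enzyme (4 ug/mL before mixing) with 1.2 mM PI substrate (pre-mix) and 300 microM ATP (pre-mix). Tris pH7.5 buffer with MgCl2, Triton X-100; 1 h reaction at ambient temperature.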
# LDHA inh: blocks human lactate dehydrogenase A. purified LDHA, NADH/diaphorase-resazurin fluorescence; hits give low values. activity change, % (values are at about 110 or 230 µM). P00338. AID 1347041. actives 0.15% (n = 480,000); in the data active means activity change below about -30%; inconclusive means mostly about -25% to -30%;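 further: plate controls were DMSO wells for no effect and wells without enzyme for full effect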
#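 Remaining NADH was detected by diaphorase (0.133 mg/mL) converting 37 µM resazurin to fluorescent resorufin, read at 0 and 20 minutes. The preceding 5-minute room-temperature reaction used 2 nM LDHA, 0.2 mM sodium pyruvate and 0.06 mM NADH at pH 7.4.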
# D3 antag: antagonists of human D3 dopamine receptor; max response, negative = inhibition, %; AID 652054; D3R cells, DiscoveRx beta-arrestin luminescence, antagonist mode; hits give low values; actives 2.5% (n = 360,000); P35462; in the data active means max response below about -50%; inconclusive means no clear call, values can overlap the other calls; further: on the % scale 0 is the no-effect control and ±100 the full control effect
#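 Cells expressing the human receptor were seeded at 1500 cells/well, incubated overnight at 37 degrees C in 5% CO2, then exposed to library compounds with dopamine controls for 90 minutes at 37 degrees C before luminescent detection.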
# D3 ag: agonists of human D3 dopamine receptor; P35462; D3R DiscoveRx beta-arrestin cells, luminescence, 90 min; max activation, %; actives 0.58% (n = 410,000); AID 652048; in the data active means max activation above about 30%; further: 0% is about no effect
#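 Agonist mode: compounds and dopamine controls were applied to plated cells for 90 min at 37 degrees C after an overnight attachment at 1500 cells/well. Luminescent read-out followed 30 - 60 minutes at room temperature with DiscoveRx detection reagent.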
# * marks the source's active call; other numbers are inactive results; ? = inconclusive; / = no result given; ! = not confirmed by another sample.
SMILES,PI5P4Ka inh,PI4K2A block,LDHA inh,D3 antag,D3 ag
CCOc1cc(C=O)cc(Cl)c1OC(C)C(=O)OC (configuration not stated),/,/,12,/,/
COCCN(C(=O)c1cc(-c2ccco2)nc2ccccc12)c1c(N)n(Cc2ccccc2)c(=O)[nH]c1=O,-84*,-11,-9,-3,-3
O=C(CSc1nnnn1-c1ccccc1)NC(=O)NCc1ccco1,-60*,-8,-12,9,0
CCO[C@H]1OC(C(=O)N2CCOCC2)=C[C@@H](C2CC2)[C@@H]1CCCO,-3,-7,-2,-55*,-27
CCN1CCN(C(C(=O)O)c2cn(CCC(=O)O)c3cc(Br)ccc23)CC1 (configuration not stated),/,/,-1,/,/
CCOC(=O)N1CCC(NCCNC(=O)c2ccc(Cl)cc2)CC1,0,0,?,-74*,-14
CC(C)=CCNc1ncnc2c1c(C#N)cn2C1OC(CO)C(O)C1O (configuration not stated),14,0,-52*,11,3
O=C(NCCN1CCN(Cc2ccccc2)CC1)Nc1cc(Cl)cc(Cl)c1,11,-2,-2,-10,-18
CSc1ccc(OC2(C)CCN(Cc3ccc(OC(F)(F)F)cc3)C2)cc1 (configuration not stated),15,-3,-1,-25,-7
OCC1CCCN(C2CCN(Cc3nc(Cc4cccc(C(F)(F)F)c4)no3)CC2)C1 (configuration not stated),-2,2,-2,15,30*
Oc1ccc(C[C@H]2CN([C@@H](Cc3ccccc3)CN3CCC[C@@H]3CN3C(=S)NC[C@@H]3Cc3ccccc3)C(=S)N2CC2CCCCC2)cc1,0,0,-13,13,5
O=C(O)c1ccc(Nc2nc(-c3cc4ccccc4oc3=O)cs2)cc1O,-79*,7,-5,6,9
Cc1ccc(-c2cc(C(=O)N3CCCCC3)c3cc(Br)ccc3n2)o1,/,/,8,/,/
C/C=C\C(=O)Nc1cccc(C2=NOC3(C2)C[C@H](C(N)=O)N(C(=O)/C=C/CC)C3)c1 (some centres not stated),11,1,-3,17,7
COc1ccc(NC(=O)C(=O)NCCN2CCN(C(=O)c3ccc(C)cc3)CC2)cc1,-8,-2,-1,-70*,-17
COc1ccc(CN2CCN(Cc3c[nH]c4ccccc34)CC2)cc1OC,0,0,-32*,-52*,-5
CCCCn1c(SCC(=O)O)nc2ccccc21,/,8,-6,-80*,-11
Cc1ccc(CN2C(=O)C(=O)c3cc(C)ccc32)cc1,-18,14,5,-54*,-11
CCOc1cccc(C=Nc2cccc3ccccc23)c1,/,/,26,/,/
CC(=O)N1CCc2cc(C(=O)C(C)n3nnc(-c4ccc(F)cc4)n3)ccc21 (configuration not stated),/,/,-10,/,/
Cc1cc(C)c(C#N)c(SCCS(=O)(=O)Cc2ccccc2)n1,/,0,-17,-84*,-11
COC(=O)c1ccccc1NC(=O)CCCn1c(C)c2cnn(-c3ccccc3)c(=O)c2c1C,/,-3,-1,/,-9
N#CCC(=O)Nc1ccc(C(=O)OCc2ccccc2Cl)cc1,/,/,2,/,/
CC[C@H](C)/C=C(C)/C=C/C(=O)Cc1cc(O)c(C)c(O)c1C=O,-57*,-11,7,0,8
O=C(O)c1cc2cccc(S(=O)(=O)N3CCOCC3)c2cc1O,-73*,1,10,-54*,12
SMILES,PI5P4Ka inh,PI4K2A block,LDHA inh,D3 antag,D3 ag
Cc1ccc(SC2=C(Sc3ccc(C)cc3)C(=O)c3ccccc3C2=O)cc1,-15,3,42,-114*,-18
CN1CCN(c2ccc(CNS(=O)(=O)c3ccc(F)cc3Cl)cc2)CC1,-7,-1,-1,-29,-17
Cc1cc(NS(=O)(=O)c2ccc(NC(=O)CSc3nc4sc(C)c(C)c4c(=O)[nH]3)cc2)no1,-23,-7,-6,-7,1
CCc1ccc(-c2noc(Cn3nc(C)c(S(=O)(=O)N4CCc5ccccc54)c3C)n2)cc1,/,/,-1,/,/
N#Cc1c(N2CCN(C(=O)c3ccco3)CC2)nc(-c2ccccc2)c2c1CCCC2,/,-2,2,18,38*
COc1ccc(OC)c(CN2CCN(S(=O)(=O)c3ccccc3)CC2)c1,-6,-3,-11,-11,-11
O=[N+]([O-])c1cccc(COc2cccc(CN3CCCCC3)c2)c1,2,4,0,-77*,-62
CCCc1nnc(NC(=O)CCC(=O)N2CCN(CCOc3ccc(C)cc3)CC2)s1,1,-3,-2,-17,70*
O=[N+]([O-])c1ccc(O)c(N=Cc2sc3ccccc3c2O)c1,-13,-1,5,-83*,-26
c1ccc(N2CCN(Cc3nc4ccccc4[nH]3)CC2)nc1,-18,-2,-3,3,0
N#C/C(=C\c1ccc(C(=O)O)cc1)c1nc2sc3c(c2c(=O)[nH]1)CCCC3,-50*,0,2,-11,2
CCOC(=O)C1=CN(Cc2cccc(I)c2)S(=O)(=O)N(C)C1C (configuration not stated),17,-3,-4,-67*,-49
CN1CCN(CCCN2c3ccccc3Sc3ccc(S(=O)(=O)N(C)C)cc32)CC1,27,0,-3,-53*,-23
CCS(=O)(=O)C1=NSC2=NC(=O)/C(=C\c3ccc(OC(=O)c4ccco4)cc3)C(=N)N21,-87*,-16,0,0,-10
COc1ccc2nc(NC(=O)c3nc(S(=O)(=O)Cc4cccc(C)c4)ncc3Cl)sc2c1,/,?,-18,/,-17
O=C(NCCN1CCCCC1)Nc1cccc(Cl)c1Cl,0,7,-2,?,-25
COc1ccc(C2CC(=O)N3CN(c4ccccc4F)CSC3=C2C#N)cc1OC (configuration not stated),-84*,-3,6,20,4
Cc1cc(C)c(NC(=O)CSC2=C(C#N)C(c3ccc(C)o3)C3=C(CCCC3=O)N2)c(C)c1 (configuration not stated),/,/,8,/,/
CCC(C)NC(=O)c1cccc2c(=O)c(C)c(-c3ccccc3)oc12 (configuration not stated),/,/,-3,/,/
Cc1ccccc1NC(=O)CCN1CCc2ccccc2C1,-6,3,-2,-79*,-6
CC(C)CC(NC(=O)c1ccc(Cl)cc1)C(=O)OCC(=O)c1ccc2c(c1)NC(=O)CO2 (configuration not stated),-2,0,-8,-73*,20
O=C(N/N=C/c1ccc(F)cc1)c1cc(-c2ccco2)nc2ccccc12,-111*,?,-3,-23,-2
Cc1ccc(CN2C3CCCC2CC(NC(=O)c2ccc(C)cc2)C3)cc1 (configuration not stated),0,3,-3,-109*,-10
CCc1ccc(C(CNC(=O)c2cccc3ncccc23)N(C)C)cc1 (configuration not stated),/,/,-25,/,/
Cc1ccc(Cl)c(OCCCN(C)Cc2ccccc2)c1,-8,6,-15,?,-22
